# “And” between values parts separate entries of the source, which are not always exact repeats. Identical values can stand only once. Counter-ions that a name gives are not always drawn. Hit rate of the full screen: of about 5,800 compounds, about 620 (11%) showed activity. The entries come from a sample that favours actives as a whole. A number with no mark means an inactive call.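 The calls were made as follows: active = score above a cut-off or among the top three wells of a plate; in these data no inactive exceeds 0.85.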
# Test system: primary human hepatic stellate cells (donor 1)
# Assay: scaled lipid accumulation score (0 = DMSO-like, 1 = nortriptyline-like); higher = stronger HSC inactivation (lipid re-accumulation), active = hit call of the paper
# Conditions: 48 h
# [1] = library stock concentration: 3.33 mM
# [2] = library stock concentration: 80 uM
# [3] = library stock concentration: 400 uM
# [4] = library stock concentration: 2 mM
# [5] = library stock concentration: 10 mM
# [6] = library stock concentration: 1 mM
smiles,measurement,setting,value
"O=C(O)C=Cc1cc(Br)c(Br)c(Br)c1Br [Casein Kinase II Inhibitor III, TBCA]",scaled lipid accumulation score,[1],≤ 0
Cc1cccc(-c2[nH]c(CNc3ccccc3F)nc2-c2ccc3ncnn3c2)n1,scaled lipid accumulation score,[2],≤ -0.001
same,scaled lipid accumulation score,[3],≤ -0.001
same,scaled lipid accumulation score,[4],≤ -0.001
same,scaled lipid accumulation score,[5],≤ -0.001
CCCCCCCCCCCCCCCCOC[C@@H](O)COP(=O)(O)O [1-Hexadecyl Lysophosphatidic Acid],scaled lipid accumulation score,[6],≤ 0
Cc1nc(N=Nc2ccc(C(=O)O)cc2)c(COP(=O)(O)O)c(C=O)c1O,scaled lipid accumulation score,[5],0.139
CCCCCCCCCCCCCCCCCC(=O)NCCS(=O)(=O)O [N-Stearoyl Taurine],scaled lipid accumulation score,[6],0.008
CNC(=O)c1ccc(C)c(-n2c(C)cc(OCc3ccc(F)cc3F)c(Br)c2=O)c1,scaled lipid accumulation score,[2],0.057
same,scaled lipid accumulation score,[3],0.038
same,scaled lipid accumulation score,[4],0.056
same,scaled lipid accumulation score,[1],0.014
same,scaled lipid accumulation score,[5],≤ 0 and ≤ -0.001
CCN(CCCOc1ccc2c(Nc3cc(CC(=O)Nc4cccc(F)c4)[nH]n3)ncnc2c1)CCOP(=O)(O)O [Barasertib],scaled lipid accumulation score,[2],0.022
same,scaled lipid accumulation score,[3],≤ -0.001
same,scaled lipid accumulation score,[4],0.115
same,scaled lipid accumulation score,[5],0.242
"CCC=CCC=CCC=CCCCCCCCCCC(=O)O [11(Z),14(Z),17(Z)-Eicosatrienoic Acid]",scaled lipid accumulation score,[6],≤ 0
O=S(=O)(c1ccccc1)c1cnc2c(N3CCNCC3)cccc2c1 [listing 1 of 2 here],scaled lipid accumulation score,[1],0.285
Cc1ccc(Sc2ccccc2N2CCNCC2)c(C)c1,scaled lipid accumulation score,[1],0.769
same,scaled lipid accumulation score,[5],0.102
O=S(=O)(c1ccccc1)c1cnc2c(N3CCNCC3)cccc2c1 [listing 2 of 2 here],scaled lipid accumulation score,[5],0.994 (active)
CCCCCCC[C@H](O)/C=C/[C@@H]1[C@@H](C/C=C\CCCC(=O)O)[C@@H](O)C[C@H]1O [20-ethyl Prostaglandin F2.alpha.],scaled lipid accumulation score,[6],≤ 0
NC(=O)Nc1cc(-c2cccc(F)c2)sc1C(=O)N[C@H]1CCCNC1 [listing 1 of 2 here],scaled lipid accumulation score,[1],0.879 (active)
NC(=O)Nc1cc(-c2cccc(F)c2)sc1C(=O)N[C@H]1CCCNC1 [listing 2 of 2 here],scaled lipid accumulation score,[2],≤ 0
same,scaled lipid accumulation score,[3],0.06 and ≤ -0.005
same,scaled lipid accumulation score,[4],0.23 and 0.444
same,scaled lipid accumulation score,[5],0.559 and 0.276
NC(=O)Nc1cc(-c2ccccc2)sc1C(N)=O [IKK-2 Inhibitor XI],scaled lipid accumulation score,[1],≤ 0
CNCC(O)c1ccc(O)c(O)c1 (racemic) [(+/-)-Epinephrine hydrochloride],scaled lipid accumulation score,[5],≤ 0
"CCCCC[C@H](O)CC[C@@H]1[C@@H](C/C=C\CCCC(=O)O)[C@@H](O)C[C@H]1O [13,14-dihydro Prostaglandin F2.alpha.]",scaled lipid accumulation score,[6],≤ 0
CCCCC[C@H](O)/C=C/[C@@H]1[C@@H](CCCCCCC(=O)O)[C@@H](O)C[C@H]1O [Prostaglandin F1.alpha.],scaled lipid accumulation score,[6],≤ 0
O=P(O)(O)OC1[C@@H](O)[C@H](O)C(O)[C@H](O)[C@@H]1O (stereo partly drawn) [D-myo-Inositol-3-phosphate (sodium salt)],scaled lipid accumulation score,[6],0.009
Cc1nc(N)sc1-c1ccnc(Nc2ccc(N3CCOCC3)cc2)n1 [listing 1 of 3 here],scaled lipid accumulation score,[5],1.07 (active)
Cc1ncc(-c2ccnc(Nc3ccc(S(C)(=O)=O)cc3)n2)n1C(C)C,scaled lipid accumulation score,[2],0.708
same,scaled lipid accumulation score,[3],0.763
same,scaled lipid accumulation score,[4],0.527
same,scaled lipid accumulation score,[1],0.078
same,scaled lipid accumulation score,[5],0.329 and 0.334
Cc1nc(N)sc1-c1ccnc(Nc2ccc(N3CCOCC3)cc2)n1 [listing 2 of 3 here],scaled lipid accumulation score,[5],1.02 (active)
Fc1cc(-c2ccnc(Nc3ccc(-n4cnc(N5CCOCC5)n4)cc3)n2)cc(N2CCOCC2)c1,scaled lipid accumulation score,[2],0.394
same,scaled lipid accumulation score,[3],0.734
same,scaled lipid accumulation score,[4],0.178
same,scaled lipid accumulation score,[5],0.442
Cc1nc(N)sc1-c1ccnc(Nc2ccc(N3CCOCC3)cc2)n1 [listing 3 of 3 here],scaled lipid accumulation score,[3],≤ -0.005
same,scaled lipid accumulation score,[4],≤ -0.005
same,scaled lipid accumulation score,[1],≤ 0
C[C@@H](O)[C@@H]1NC(=O)[C@H](CCCCN)NC(=O)[C@@H](Cc2c[nH]c3ccccc23)NC(=O)[C@H](Cc2ccccc2)NC(=O)[C@@H](NC(=O)[C@H](N)Cc2ccccc2)CSSC[C@@H](C(=O)N[C@H](CO)[C@@H](C)O)NC1=O [Octreotide],scaled lipid accumulation score,[4],0.006
CC(=O)O/N=C1/C(c2c(O)[nH]c3cc(Br)ccc23)=Nc2ccccc21 [GSK-3 Inhibitor X],scaled lipid accumulation score,[1],≤ 0
O=C1C[C@@H]2[C@@H](CC[C@@H](O)CCc3ccccc3)[C@H](O)C[C@@H]2O1 [Latanoprost Lactone Diol],scaled lipid accumulation score,[6],0.003
O=C(CCCCCCCCCCCCC1CCCC1)Nc1ccc(S(=O)(=O)c2ccc(NC(=O)CCCCCCCCCCCCC3CCCC3)cc2)cc1 [Chaulmosulfone],scaled lipid accumulation score,[5],≤ -0.027
Cc1cc2c(F)c(Oc3ncnn4cc(OC[C@@H](C)O)c(C)c34)ccc2[nH]1 [Brivanib],scaled lipid accumulation score,[2],≤ -0.009
same,scaled lipid accumulation score,[3],≤ -0.009
same,scaled lipid accumulation score,[4],≤ -0.009
same,scaled lipid accumulation score,[5],≤ -0.009
Cc1cc2c(F)c(Oc3ncnn4cc(OC[C@@H](C)OC(=O)[C@H](C)N)c(C)c34)ccc2[nH]1,scaled lipid accumulation score,[1],≤ 0
same,scaled lipid accumulation score,[5],≤ 0
COc1cc2c(Oc3ccc4[nH]c(C)cc4c3F)ncnc2cc1OCCCN1CCCC1 [Cediranib] [listing 1 of 2 here],scaled lipid accumulation score,[4],1.06 (active)
COc1cc2c(Oc3ccc4[nH]c(C)cc4c3F)ncnc2cc1OCCCN1CCCC1 [Cediranib (AZD2171)] [listing 1 of 2 here],scaled lipid accumulation score,[1],1.1 (active)
COc1cc2c(Oc3ccc4[nH]c(C)cc4c3F)ncnc2cc1OCCCN1CCCC1 [Cediranib] [listing 2 of 2 here],scaled lipid accumulation score,[2],0.077
same,scaled lipid accumulation score,[3],0.464
same,scaled lipid accumulation score,[5],0.693
COc1cc2c(Oc3ccc4[nH]c(C)cc4c3F)ncnc2cc1OCCCN1CCCC1 [Cediranib (AZD2171)] [listing 2 of 2 here],scaled lipid accumulation score,[5],0.678
Cc1cc2c(F)c(Oc3ncnn4cc(OC[C@@H](C)O)c(C)c34)ccc2[nH]1,scaled lipid accumulation score,[1],0.023
same,scaled lipid accumulation score,[5],≤ 0
CCCCCCCC/C=C\CCCCCC(=O)O [cis-7-Hexadecenoic Acid],scaled lipid accumulation score,[6],≤ 0

# Reference: the supplement of paper PMC9135407
